Results filed as inconclusive are left out. Activity calls are given as the source filed them. The call rests on the fitted dose curve; in most records, active means well fitted inhibition curve with a large enough effect; inconclusive means small, poorly fitted or top-dose-only effect; inactive means flat fitted curve, though single readings scatter.

One assay in a line: qHTS profiling for inhibitors of Plasmodium falciparum proliferation (AID 504749).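 Further: 0% = DMSO vehicle and full inhibition = artemisinin control; nearly all actives have a fitted effect of over 60% in size.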 The note with it: P. falciparum in erythrocytes, SYBR Green DNA, 72 h; at 12.8 µM (top of the series); parasite line A. The procedure, abridged: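 Three-day growth assay of blood-stage parasites in erythrocytes (0.3% parasitemia, 2.5% hematocrit) at 37 C, 5% CO2, quantified by SYBR Green DNA staining after overnight detergent lysis.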
(In general: Quantitative high-throughput screening tests each substance at several concentrations.)
Consider `CCCCCCCCCCCCCCCC[N+](C)(C)CCN(Cc1ccc(OC)cc1)c1ncccn1`, for which the activity, negative = inhibition was -28.5% (inactive).
On the same count and under the same terms, then `Cc1cccc(C)c1NC(=O)CN1CCN(CCCC(c2ccc(F)cc2)c2ccc(F)cc2)CC1`, with -9.2% (inactive); and `CN1CCN(CCCN2c3ccccc3Sc3ccc(S(=O)(=O)N(C)C)cc32)CC1`, with 5.01% (inactive).

The same assay, now with this note: P. falciparum in erythrocytes, SYBR Green DNA, 72 h; at 12.8 µM (top of the series); parasite line B.
Regarding `CCOc1ccc(Cc2nccc3cc(OCC)c(OCC)cc23)cc1OCC`, the activity, negative = inhibition was -21.6% (inactive).
As to `Cc1cccc(C)c1NC(=O)CN1CCN(CCCC(c2ccc(F)cc2)c2ccc(F)cc2)CC1`, the activity, negative = inhibition is -3.17% (inactive).
In the case of `CN1CCN(CCCN2c3ccccc3Sc3ccc(S(=O)(=O)N(C)C)cc32)CC1`, the activity, negative = inhibition is -5.83% (inactive).

The assay is the same for the next values; noted with them: P. falciparum in erythrocytes, SYBR Green DNA, 72 h; at 28.7 µM (top of the series); parasite line A.
For the molecule `CCCCCCCCCCOCC(O)CN` (configuration not stated), the activity, negative = inhibition was -16.8% (inactive).
Still for that read-out and setting: the result for `CN1CCC[C@@H]1c1cccnc1` reads 3.02% (inactive); that for `CC(C)NC[C@@H](O)COc1cccc2ccccc12`, 4.7% (inactive).
In the case of `CCCOC(C(=O)OC1CCN(C)CC1)(c1ccccc1)c1ccccc1`, the activity, negative = inhibition was -18.3% (inactive).
The same measure, in the same setting: the result for `Oc1ccc(Cl)c2cccnc12` reads -27% (inactive); that for `CNCCC=C1c2ccccc2CCc2ccccc21`, -6.28% (inactive).
Still for that read-out and setting: the result for `CCCCCCCCCCCCCCCCCC(=O)OCC(O)CO` (configuration not stated) reads 5.19% (inactive); that for `CCN(CC)C(=O)/C(C#N)=C/c1cc(O)c(O)c([N+](=O)[O-])c1`, -3.14% (inactive).
For `COc1ccc(C2C(=O)c3ccccc3C2=O)cc1`, the activity, negative = inhibition was 3.83% (inactive).
Still for that read-out and setting: then `CC(=O)OCC(=O)[C@@]1(OC(C)=O)[C@@H](C)C[C@H]2[C@@H]3C[C@H](F)C4=CC(=O)C=C[C@]4(C)[C@@]3(F)[C@@H](O)C[C@@]21C`, with -18.2% (inactive).
Still for that read-out and setting: the result for `O=C1[C@H]2CCCC[C@H]2C(=O)N1CCCCN1CCN(c2nsc3ccccc23)CC1` reads -3.99% (inactive).
